From PubChem BioAssay AID1159580 (chemical genetic matrix, 2015)
Values joined by “and” are separate entries in the source; they are usually repeats but may differ in a detail not shown here. Identical values can stand only once. The campaign covered roughly 5,500 compounds. About 2,000 (36%) were called active. Not shown: some 18% with an inconclusive outcome. No stated cut-off is given here; in the data, active means normalized growth mostly below about 0.91 (no sharp cut-off); inconclusive means no clear call, values can overlap the other calls; inactive means mostly above about 0.92. This is one part of the list.

Experiment: chemical genetic growth profiling, strain panel (AID 1159580);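 further: tested at 20 µM; growth read once vehicle control cultures reached saturation at 30 °C; 1 = growth at the plate median or of vehicle wells; lower values mean less growth of the strain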
Settings: S. cerevisiae deletion strains, growth OD

Measured: normalized growth

C[C@@H]1CC[C@@]23CCC4(C)[C@@](C=CC5[C@@]6(C)CCC(=O)C(C)(C)C6CC[C@]54C)(OC2=O)C3[C@H]1C (stereo not given in full)
inactive: locus YAL013W, strain DEP1, active compounds read low 1.03 | locus YAL021C, strain ccr4, active compounds read low 0.998 | locus YAL026C, strain drs2, active compounds read low 1.01 | locus YAL030W, strain snc1, active compounds read low 0.998 | locus YBL061C, strain skt5, active compounds read low 0.994 | locus YBR009C, strain hhf1, active compounds read low 1.02 | locus YBR021W, strain FUR4, active compounds read low 1.01 | locus YBR023C, strain chs3, active compounds read low 1 | locus YBR171W, strain sec66, active compounds read low 0.99 | locus YBR229C, strain ROT2, active compounds read low 1.02 | locus YBR231C, strain swc5, active compounds read low 1.01 | locus YBR279W, strain paf1, active compounds read low 0.99 | locus YCL011C, strain gbp2, active compounds read low 1.02 | locus YCL016C, strain dcc1, active compounds read low 0.981 | locus YCL029C, strain bik1, active compounds read low 1.03 | locus YCL061C, strain MRC1, active compounds read low 1.01 | locus YCL069W, strain vba3, active compounds read low 0.997 | locus YCR088W, strain abp1, active compounds read low 0.992 | locus YDL005C, strain med2, active compounds read low 1 | locus YDL035C, strain GPR1, active compounds read low 1.02 | locus YDL040C, strain nat1, active compounds read low 0.997 | locus YDL074C, strain BRE1, active compounds read low 1.01 | locus YDL101C, strain DUN1, active compounds read low 1.03 | locus YDL185W, strain tfp1, active compounds read low 0.989 | locus YDL192W, strain arf1, active compounds read low 1.01 | locus YDR001C, strain nth1, active compounds read low 0.987 | locus YDR069C, strain doa4, active compounds read low 1 | locus YDR101C, strain arx1, active compounds read low 1.01 | locus YDR137W, strain rgp1, active compounds read low 1.04 | locus YDR150W, strain NUM1, active compounds read low 1.02 | locus YDR159W, strain sac3, active compounds read low 1 | locus YDR162C, strain NBP2, active compounds read low 1.04 | locus YDR195W, strain ref2 0.957 | locus YDR297W, strain sur2, active compounds read low 1.02 | locus YDR318W, strain mcm21, active compounds read low 1.04 | locus YDR334W, strain swr1, active compounds read low 0.998 | locus YDR335W, strain msn5, active compounds read low 1 | locus YDR388W, active compounds read low 1 | locus YDR392W, strain spt3, active compounds read low 1.01 | locus YDR502C, strain sam2, active compounds read low 1.02 | locus YEL003W, strain gim4, active compounds read low 1.01 | locus YEL037C, strain rad23, active compounds read low 1.01 | locus YEL061C, strain CIN8 (second series), active compounds read low 0.99 | locus YEL061C, strain CIN8, active compounds read low 1.02 | locus YER015W, strain faa2, active compounds read low 1.01 | locus YER016W, strain bim1, active compounds read low 0.993 | locus YER110C, active compounds read low 1.01 | locus YER111C, strain swi4, active compounds read low 0.995 | locus YER155C, strain BEM2 (second series), active compounds read low 1.01 | locus YER155C, strain BEM2, active compounds read low 1.02 | locus YER167W, strain BCK2, active compounds read low 1.01 | locus YFR010W, strain ubp6, active compounds read low 1.02 | locus YGL078C, strain dbp3, active compounds read low 1.01 | locus YGL086W, strain mad1, active compounds read low 1 | locus YGL167C, strain pmr1, active compounds read low 0.994 | locus YGL173C, strain kem1, active compounds read low 1.01 | locus YGL227W, strain vid30, active compounds read low 0.983 | locus YGL240W, strain doc1, active compounds read low 1.03 | locus YGL248W, strain PDE1, active compounds read low 1.02 | locus YGL253W, strain hxk2, active compounds read low 1 | locus YGR135W, strain pre9, active compounds read low 1 | locus YGR229C, strain SMI1, active compounds read low 1.02 | locus YGR252W, strain gcn5, active compounds read low 1.02 | locus YHR013C, strain ard1, active compounds read low 0.986 | locus YHR027C, strain rpn1, active compounds read low 1.01 | locus YHR030C, strain SLT2, active compounds read low 1.02 and 0.996 | locus YHR079C, strain IRE1 (second series), active compounds read low 1.02 | locus YHR079C, strain IRE1, active compounds read low 1.01 | locus YHR129C, strain ARP1, active compounds read low 1.02 | locus YHR142W, strain chs7, active compounds read low 0.97 | locus YHR200W, strain rpn10, active compounds read low 1.02 | locus YIL066C, strain RNR3, active compounds read low 1.03 | locus YIL073C, strain SPO22, active compounds read low 1 | locus YIL125W, strain kgd1, active compounds read low 0.992 | locus YIR030C, strain dcg1, active compounds read low 1.04 | locus YJL092W, strain hpr5, active compounds read low 0.989 | locus YJL095W, strain BCK1 (second series), active compounds read low 1 | locus YJL095W, strain BCK1, active compounds read low 1.04 and 0.991 | locus YJL115W, strain asf1, active compounds read low 0.993 | locus YJL129C, strain trk1, active compounds read low 0.98 | locus YJL134W, strain LCB3, active compounds read low 1.01 | locus YJL154C, strain vps35, active compounds read low 0.981 | locus YJL164C, strain tpk1, active compounds read low 1.01 | locus YJL166W, strain qcr8, active compounds read low 1.01 | locus YJL168C, strain set2, active compounds read low 1.01 | locus YJL187C, strain SWE1 (second series), active compounds read low 1.03 | locus YJL187C, strain SWE1, active compounds read low 0.993 | locus YJR043C, strain POL32, active compounds read low 1.02 | locus YJR066W, strain TOR1, active compounds read low 0.953 | locus YKL009W, strain mrt4, active compounds read low 1.01 | locus YKL068W, active compounds read low 1.02 | locus YKL085W, strain MDH1 (second series), active compounds read low 1 | locus YKL085W, strain MDH1, active compounds read low 1 | locus YKL160W, strain elf1, active compounds read low 0.999 | locus YKR001C, strain vps1, active compounds read low 0.977 | locus YKR026C, strain gcn3, active compounds read low 1 | locus YKR091W, strain srl3, active compounds read low 0.994 | locus YLL001W, strain dnm1, active compounds read low 0.982 | locus YLL026W, active compounds read low 1 | locus YLL041C, strain sdh2, active compounds read low 1 | locus YLR027C, strain aat2, active compounds read low 1.02 | locus YLR039C, strain RIC1, active compounds read low 1.05 | locus YLR058C, strain SHM2, active compounds read low 1.02 | locus YLR102C, strain apc9, active compounds read low 1.01 | locus YLR113W, strain HOG1, active compounds read low 1 | locus YLR221C, strain rsa3, active compounds read low 0.988 | locus YLR258W, strain gsy2, active compounds read low 1.01 | locus YLR262C, strain YPT6 (second series), active compounds read low 1.02 | locus YLR262C, strain YPT6, active compounds read low 1.07 | locus YLR268W, strain sec22, active compounds read low 0.995 | locus YLR320W, strain mms22, active compounds read low 1 | locus YLR330W, strain CHS5, active compounds read low 1.02 | locus YLR342W, strain FKS1 (second series), active compounds read low 1.01 | locus YLR342W, strain FKS1, active compounds read low 1.01 | locus YLR357W, strain rsc2, active compounds read low 0.991 | locus YLR370C, strain arc18, active compounds read low 0.996 | locus YLR384C, strain iki3, active compounds read low 0.989 | locus YLR418C, strain cdc73, active compounds read low 1.01 | locus YML016C, strain PPZ1, active compounds read low 1.02 | locus YML032C, strain rad52, active compounds read low 1.04 | locus YML120C, strain ndi1, active compounds read low 0.994 | locus YML124C, strain tub3, active compounds read low 1.02 | locus YMR058W, strain fet3, active compounds read low 1.01 | locus YMR078C, strain ctf18, active compounds read low 1.09 | locus YMR125W, strain sto1, active compounds read low 0.978 | locus YMR129W, active compounds read low 0.99 | locus YMR205C, strain PFK2, active compounds read low 0.983 | locus YMR223W, strain ubp8, active compounds read low 1.04 | locus YMR231W, strain pep5, active compounds read low 0.993 | locus YMR307W, strain GAS1, active compounds read low 1.06 | locus YNL067W, strain RPL9B, active compounds read low 1.02 | locus YNL071W, strain lat1, active compounds read low 1.01 | locus YNL153C, strain GIM3, active compounds read low 1.03 | locus YNL183C, strain NPR1, active compounds read low 0.964 | locus YNL209W, strain ssb2, active compounds read low 0.988 | locus YNL233W, strain BNI4, active compounds read low 1.03 | locus YNL248C, strain rpa49, active compounds read low 1.02 | locus YNL250W, strain rad50, active compounds read low 1 | locus YNL271C, strain bni1, active compounds read low 1.01 | locus YNL298W, strain CLA4, active compounds read low 1.01 | locus YNL307C, strain MCK1, active compounds read low 1.02 | locus YNL322C, strain KRE1 (second series), active compounds read low 1 | locus YNL322C, strain KRE1, active compounds read low 1.01 | locus YNR049C, strain mso1, active compounds read low 0.994 | locus YNR052C, strain pop2, active compounds read low 1.02 | locus YOL006C, strain TOP1, active compounds read low 1 | locus YOL012C, strain htz1 1.03 | locus YOL147C, strain pex11, active compounds read low 1.01 | locus YOR001W, strain rrp6, active compounds read low 1.02 | locus YOR061W, strain CKA2, active compounds read low 1.01 | locus YOR069W, strain VPS5, active compounds read low 1.01 | locus YOR070C, strain gyp1, active compounds read low 0.995 | locus YOR080W, strain dia2, active compounds read low 0.996 | locus YOR083W, strain WHI5, active compounds read low 1.01 | locus YOR106W, strain vam3, active compounds read low 1 | locus YOR136W, strain idh2, active compounds read low 1.01 | locus YOR144C, strain elg1, active compounds read low 1.02 | locus YOR184W, strain ser1, active compounds read low 1.01 | locus YOR231W, strain MKK1, active compounds read low 1.01 | locus YOR265W, strain rbl2, active compounds read low 1.01 | locus YOR270C, strain vph1, active compounds read low 1.03 | locus YOR290C, strain snf2, active compounds read low 0.97 | locus YOR316C, strain cot1, active compounds read low 1.03 | locus YPL051W, strain arl3, active compounds read low 1.04 | locus YPL078C, strain atp4, active compounds read low 1.01 | locus YPL106C, strain sse1, active compounds read low 1.01 | locus YPL240C, strain hsp82, active compounds read low 0.996 | locus YPL256C, strain CLN2, active compounds read low 0.987 | locus YPR119W, strain clb2, active compounds read low 1.02 | locus YPR141C, strain kar3, active compounds read low 1.04 | locus YPR163C, strain tif3, active compounds read low 1.01 | locus YPR167C, strain met16, active compounds read low 1.01 | strain wtn01, active compounds read low 0.995
active: locus YHR094C, strain hxt1, active compounds read low 1.11 [resistant] | locus YLR371W, strain rom2, active compounds read low 1.1 [resistant]
